From PubChem BioAssay AID720507 (National Center for Advancing Translational Sciences (NCATS), 2013)
The campaign covered roughly 2,300 compounds. About 140 (6.1%) were called active. Not shown: some 18% with an inconclusive outcome. Calls follow the shape of the dose curve; as a rule, active = well fitted activation curve with a large enough effect; inconclusive = small, poorly fitted or top-dose-only effect; inactive = flat fitted curve, though single readings scatter. The list is a sample of the results. Where a call stands in place of a potency, no number is given.

Target: D(2) dopamine receptor (Homo sapiens) (UniProt P14416)
Sequence (P14416 whole entry, looked up): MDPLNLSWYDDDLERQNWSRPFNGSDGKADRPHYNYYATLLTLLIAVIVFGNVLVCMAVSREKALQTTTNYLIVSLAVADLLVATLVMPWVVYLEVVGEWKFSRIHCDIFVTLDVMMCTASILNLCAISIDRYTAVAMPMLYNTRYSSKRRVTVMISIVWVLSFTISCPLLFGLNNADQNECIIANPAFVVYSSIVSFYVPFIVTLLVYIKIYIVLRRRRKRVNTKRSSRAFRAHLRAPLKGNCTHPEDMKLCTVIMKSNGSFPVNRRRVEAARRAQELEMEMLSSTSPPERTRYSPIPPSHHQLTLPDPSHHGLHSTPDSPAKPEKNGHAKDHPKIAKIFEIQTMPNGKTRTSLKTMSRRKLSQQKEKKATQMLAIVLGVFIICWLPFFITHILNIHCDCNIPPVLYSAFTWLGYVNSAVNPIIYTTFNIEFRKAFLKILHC
Test: qHTS of D3 Dopamine Receptor Agonist: D2 Dopamine Receptor B-arrestin Agonist Counterscreen; also: nearly all actives have a fitted effect of over 70% in size
Conditions: DiscoveRx PathHunter D2 beta-arrestin, luminescence, 90 min; series mostly up to 76.9 µM
Source text: D3 DARs represent a very important target for the treatment of several neuropsychiatric disorders. Indeed, one of the most promising therapeutic applications for the D3 DAR is in the area of addiction and related disorders. […] These findings have been observed with a number of addictive substances including cocaine, amphetamine, nicotine, and alcohol. […] Increased D3 DAR activity can thus lead to neuroprotective and neurorestorative actions in the CNS. […] This assay is used to profile the activity of the identified D3 dopamine receptor agonist against the D2 dopamine receptor. Greater than 10% of the maximum dopamine agonist response is desired for this assay. NIH Molecular Libraries Probe Production Centers Network [MLPCN] NIH Chemical Genomics Center [NCGC] MLPCN Grant: NS064831 Assay Submitter (PI): David Sibley
DiscoveRx D2 cells were thawed from frozen stock and seeded at 2,100 cells/ 3 uL/well media (DiscoveRx Plating Reagent 2) with MultiDrop Combi dispenser (Thermo Scientific, Logan, UT) onto white tissue culture treated 1536-well Aurora plates (Brooks Automation, Chelmsford, MA) and allowed to attach overnight at 37 deg C, 5% CO2. Next, 23 nL/well of compound solutions in DMSO were added with a pintool transfer (Kalypsis, San Diego, CA). […] The rest of the plate was dispensed with buffer only, 1 uL/well as well. The cells were stimulated by compounds or dopamine control for 90 minutes at 37 deg C, 5% CO2, after which 1.5 ul/well of DiscoveRx detection reagent was added with BioRAPTR FRD dispenser. The detection reagent was prepared by mixing of Galacton Star Substrate, Emerald II solution and PathHunter buffer (supplied by the assay kit) together at 1:5:19 proportion accordingly just prior to dispensing. The plates were incubated at ambient temperature for 1 hour and then the luminescent signal was read on ViewLux plate reader (PerkinElmer, Waltham, MA).
Potency is read from the fitted curve at half-maximal effect.

Structure (SMILES) | Potency
Cc1cc(C(=O)NNC(=O)c2ccccc2O)c(C)o1 | inactive
COc1ccc(S(=O)(=O)N2CCSCC2)cc1 | inactive
CC(C)(C)C(=O)OCc1nc(-c2ccc(O)c(O)c2)cs1 | 28.2 µM (active)
CCn1cc(C(=O)N2CCN(Cc3ccc4c(c3)OCO4)CC2)c2cc(OC)c(OC)cc2c1=O | inactive
Cc1cccc(OCC(=O)NCC(=O)N/N=C/c2ccc(N(C)C)cc2)c1 | inactive
O=C(CCCn1c(=O)[nH]c2cc(Cl)ccc2c1=O)NCCN1CCN(c2ccccc2)CC1 | inactive
CC(=O)Nc1ccc(OCC(O)CN2CCN(c3ccccc3Cl)CC2)cc1 (centres undefined) | inactive
CNC(=O)NC(=O)C(C)N1CCN(C/C=C/c2ccccc2)CC1 (centres undefined) | inactive
O=C(c1ccc2c(c1)OCCO2)C1CCN(S(=O)(=O)c2cccc(F)c2)CC1 | inactive
COc1ccc(N2CCN(Cc3cc(=O)oc4ccc5ccccc5c34)CC2)cc1 | inactive
CC(OC(=O)/C=C/c1ccccc1)C(=O)NC1CCCCC1C (centres undefined) | inactive
O=C1C=C(c2cccc(Br)c2)C[C@@H](c2ccc(F)cc2)C1 | inactive
O=C(CCn1c(=O)[nH]c2ccccc2c1=O)NCCCN1CCN(c2cccc(Cl)c2)CC1 | inactive
Cc1c(CC(=O)N2CCN(C(=O)C3COc4ccccc4O3)CC2)c(=O)oc2c(O)c(O)ccc12 (centres undefined) | 31.6 µM (active)
OCC1(Cc2ccccc2)CCN(Cc2cc3ccccc3o2)CC1 | 25.1 µM (active)
CC(=O)C[C@@H](O)CC(=O)[C@H]1OC(=O)CCCCCCc2ccccc21 | inactive
O=C(OCc1nc2ccccc2[nH]1)C1CCCCC1 | inactive
O=C1c2ccccc2S(=O)(=O)N1CC(O)Cn1c2ccccc2c2ccccc21 (centres undefined) | inactive
O=C(CCN1CCN(C/C=C/c2ccccc2)CC1)Nc1ccccc1Cl | inactive
C/C(=N\NC(=S)NC1CCCCC1)c1ccc(C)o1 | inactive
CCn1c(=O)n(CC)c2cc(N3CCCC3)c(NC(=O)c3ccccc3Br)cc21 | inactive
CC(=C1C(=O)c2ccccc2C1=O)N1CCN(c2ccccn2)CC1 | inactive
O=C(c1ccccc1)c1ccc(OCC(O)CN2CCCC2)cc1 (centres undefined) | inactive
O=C1CC[C@H](O)CCN1[C@H](CSc1ccc(Br)cc1)Cc1ccccc1 | inactive
Cc1c(CN2CC[C@@H](N3CCN(c4ccccn4)CC3)[C@H](O)C2)[nH]c2ccc(F)cc12 | 28.2 µM (active)

Structure (SMILES) | Potency
OC(COc1ccc2c(c1)CCC2)CN1CCN(c2cccc(Cl)c2)CC1 (centres undefined) | inactive
CCC(CC)NC(=O)/C=C/c1cccc([N+](=O)[O-])c1 | inactive
CC(C)CCN1CCN(Cc2cn[nH]c2C2CCCCC2)CC1CCO (centres undefined) | inactive
CC(CCc1ccccc1)NCC(O)c1cccc([N+](=O)[O-])c1 (centres undefined) | inactive
Cc1ccccc1Nc1nc(N)nc(CN2CCN(c3ccccn3)CC2)n1 | inactive
OC(COCc1ccco1)CN1CCN(c2ccccc2)CC1 (centres undefined) | inactive
Cc1ccccc1OCC(O)CN1CCN(c2ccccn2)CC1 (centres undefined) | inactive
COc1cccc(NC(=O)C2CCCN(c3ncnc4c3nc3n4CCCCC3)C2)c1 (centres undefined) | inactive
CCCN1CC=C2C(C#N)=C(N)C(C#N)(C#N)C(c3cc(OC)ccc3OC)C2C1 (centres undefined) | inactive
O=C(CC1NCCc2ccccc21)Nc1cccc(Cl)c1 (centres undefined) | inactive
c1ccc(-c2cnc(CN3CCN(c4ccccc4)CC3)o2)cc1 | inactive
CCCCC(=O)NNC(=S)NC(=O)C(c1ccccc1)c1ccccc1 | inactive
O=C(Nc1ccc(F)cc1F)N1CCCN(CCOc2ccccc2)CC1 | inactive
Nc1nonc1-n1nnc(C(=O)N/N=C/c2ccc(Cl)cc2)c1-c1ccc2c(c1)OCO2 | inactive
O=C(O[C@H]1[C@H](Cc2ccccc2)NS(=O)(=O)[C@H]2C[C@@H]3C=C[C@]12O3)c1ccc([N+](=O)[O-])cc1 | inactive
O=C(C1CC(=O)N(c2ccc(F)cc2)C1)N1CCN(c2ccccc2)CC1 (centres undefined) | inactive
Cc1cc(C)c(/C=C2\C(=O)Nc3ccccc32)[nH]1 | inactive
CC(C)(C)n1ncc2c(=O)n(Cc3c(Cl)cccc3Br)cnc21 | inactive
Cn1c(C(=O)NCCCN2CCN(c3cccc(Cl)c3)CC2)cc2c(=O)n(C)c3ccccc3c21 | inactive
COc1ccc(C2NC(=O)C(=O)/C2=C(\O)c2ccc(Cl)cc2)cc1OC (centres undefined) | inactive
Cn1c(=O)c(=O)n(C)c2cc(S(=O)(=O)NCCN3CCN(c4ccccc4F)CC3)ccc21 | inactive
O=C(CN1CCN(c2ncccn2)CC1)Nc1ccccc1C(F)(F)F | inactive
CN(C)CCOC(=O)C(c1ccccc1)C1(O)CCCC1 (centres undefined) | inactive
O=C(CCN1CCN(c2ccccc2)CC1)NNC(=S)Nc1ccccc1 | inactive
